# Assay outcomes: PubChem, several laboratories
# GIRK2 act – GIRK2 channel activators by thallium flux | HEK293 GIRK2/NPY4 cells, thallium flux fluorescence | activation (% efficacy), % for hits at 37.5 µM | 34,000 tested, under 10 active;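 active = primary screen hit, no activity in plain HEK293 cells, and in GIRK2-only cells above 5% efficacy rising with concentration; inactive = the rest, including fluorescent compounds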;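 note: efficacy is normalized control-subtracted fluorescence 15 s after thallium addition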
# Target sequence (P48051 whole entry, looked up): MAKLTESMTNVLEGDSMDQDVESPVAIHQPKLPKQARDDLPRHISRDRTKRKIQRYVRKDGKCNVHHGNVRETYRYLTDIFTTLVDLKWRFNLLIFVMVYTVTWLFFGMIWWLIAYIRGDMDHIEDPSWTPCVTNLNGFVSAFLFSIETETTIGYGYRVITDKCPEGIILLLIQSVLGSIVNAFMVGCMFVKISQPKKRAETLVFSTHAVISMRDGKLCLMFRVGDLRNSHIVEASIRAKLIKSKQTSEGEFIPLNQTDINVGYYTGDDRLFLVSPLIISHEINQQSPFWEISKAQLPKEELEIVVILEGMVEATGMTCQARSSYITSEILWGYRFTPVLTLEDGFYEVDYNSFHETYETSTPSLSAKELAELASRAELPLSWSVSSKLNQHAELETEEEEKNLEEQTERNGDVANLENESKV
# AMPAR-TARP mod – GluA2-stargazin AMPA receptor complex modulation | O88602+P19491 | HEK293 GluA2+stargazin, membrane potential dye (FDSS), glutamate EC50; hits were called plate by plate, in both directions | calls only at 30 µM | 40,000 compounds, 3.5% hits;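 active = any of four per-well response measures lying three or more SD from its plate-wide compound average, in either direction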
# * hit, by the source's call; i = inactive; nt = no result shown; + = active, no number. The full list was thinned out, with hits kept by preference.
SMILES,GIRK2 act,AMPAR-TARP mod
COc1cccc(NC(=O)c2ccc(=O)n(Cc3cccc([N+](=O)[O-])c3)c2)c1,i,i
COc1cc(Cl)c(S(=O)(=O)N2CCc3ccccc3C2)cc1Cl,nt,i
O=C(Nc1ccc(Cl)c(Cl)c1)Nc1ccc2cn[nH]c2c1,i,i
CSc1ccc(NC(=O)COc2ccc(F)cc2)cc1,i,i
CCOc1ccc(C(C)C)cc1S(=O)(=O)NCCOc1ccc(-c2ccccc2)nn1,i,+
COc1ccccc1NC(=O)c1ccc(-c2ccc(F)c(Cl)c2)o1,nt,i
CC(C(=O)NCCc1cccs1)n1nnc2ccccc2c1=O (centres undefined),i,i
Cc1nn(C2CCS(=O)(=O)C2)c2nc(-c3cccs3)cc(C(=O)Nc3cc(F)ccc3F)c12 (centres undefined),i,i
Cc1ccc(CNC(=O)c2nnn(-c3ccccc3Cl)c2-c2ccncc2)o1,i,i
CN(C)c1ccc(-c2oc3ccccc3c(=O)c2O)cc1,nt,+
Cn1c(=O)c2c(nc(N3CCOCC3)n2CCCc2ccccc2)n(C)c1=O,nt,i
COCCn1c(=S)[nH]c2cc(C(=O)N3CCN(c4ccccc4)CC3)ccc2c1=O,i,i
Cc1c(C)n2c3c(=O)n(C)c(=O)n(C)c3nc2n1CCCN1CCOCC1,i,+
Cc1ccc(Cl)cc1N1CCN(C(=O)Cn2c(-c3cnccn3)nc3ccccc32)CC1,i,+
CSc1cccc2sc(NC(=O)C3CCCCC3)nc12,i,i
O=C(Nc1nc(-c2ccncc2)cs1)C1CCN(S(=O)(=O)c2cccs2)CC1,nt,+
CC(C)N(CC#CCNS(=O)(=O)c1ccc2ccccc2c1)C(C)C,nt,+
COc1ccccc1-n1c(C)c(C)n2c3c(=O)n(CC(C)=O)c(=O)n(C)c3nc12,nt,i
CCN1CCc2c(sc(NC(=O)c3ccc(C)c(C)c3)c2-c2nc3ccccc3s2)C1,nt,i
O=C(Nc1ccc(CC(=O)N2CCOCC2)cc1)c1ccc2nsnc2c1,i,i
CSc1ccccc1C(=O)NCC1CCN(C(=O)c2ccccc2F)CC1,i,i
O=C1CC(NC(=O)c2ccccc2Oc2ccccc2)CN1 (centres undefined),nt,+
CSc1ccccc1NC(=O)c1cc2n(n1)C(C(F)(F)F)CC(c1ccco1)N2 (centres undefined),nt,i
COc1ccccc1-c1c(C)nn2c(N3CCN(c4cccc(C)n4)CC3)cc(C)nc12,i,i
O=C(NCCc1csc2nc(-c3cccs3)nn12)C(=O)Nc1ccon1,i,i
SMILES,GIRK2 act,AMPAR-TARP mod
NC(=O)c1ccc(NC(=O)CCc2csc(NS(=O)(=O)c3ccccc3)n2)cc1,i,+
O=C(/C=C/c1ccc2c(c1)OCO2)Nc1ccc2c(c1)N(C(=O)C1CC1)CC2,i,+
CSCCC(C)(O)CNC(=O)c1ccc2c(c1)OCO2 (centres undefined),i,i
O=C(Nc1cccnc1)c1ccc(S(=O)(=O)NCc2cccs2)o1,i,i
O=S(=O)(Cc1ccc(Cl)cc1)NCC(c1ccco1)N1CCOCC1 (centres undefined),i,+
Cc1cc(N2CCOCC2)nc(N2CCN(C(=O)Cc3cccs3)CC2)n1,i,+
COc1ccccc1CCNC(=O)c1cnn2c(C(F)F)cc(C)nc12,nt,+
Cc1cccc(Cn2c(C3CC(=O)N(Cc4ccc(F)cc4)C3)nc3ccccc32)c1 (centres undefined),nt,i
CC1CCCCN1C(=O)c1ncccn1 (centres undefined),i,i
CSc1ccccc1NC(=O)C(=O)NCC1CCN(Cc2ccccc2)CC1,i,i
COc1cccc(C(CNC(=O)Nc2ccc(Cl)cc2)N2CCOCC2)c1 (centres undefined),i,+
CC(C)n1ccc(C(=O)N(Cc2ccccn2)c2nc3c(Cl)cccc3s2)n1,i,+
CCCc1c(C(=O)Nc2cc(OC)ccc2OC)nnn1-c1ccccc1,i,i
Cc1nnsc1C(=O)Nc1onc2c1CSC2,i,i
CCN(C(=O)Cn1cnc2c(-c3ccccc3)csc2c1=O)c1ccccc1,i,+
COC(=O)c1ccc(C(=O)NCC(c2ccccc2Cl)N(C)C)cc1 (centres undefined),i,i
CCOc1ccc(OCCNC(=O)c2ccc([N+](=O)[O-])cc2)cc1,i,+
COc1cccc(S(=O)(=O)NCCC(O)C2CC2)c1 (centres undefined),i,+
COC(=O)c1c(NC(=O)c2ccco2)sc2c1CC(C)(C)NC2(C)C,i,+
N#Cc1c(NC(=O)c2cc3ccccc3o2)sc2c1CCN(Cc1ccccc1)C2,nt,+
O=S(=O)(NCC1CCN(Cc2ccco2)CC1)c1ccc(F)c(Cl)c1,i,i
COCCCn1c(N)c(S(=O)(=O)c2ccc(OC)cc2)c2nc3ccccc3nc21,i,i
O=C(/C=C1\SC(=O)N(CC(=O)Nc2ccccc2)C1=O)Nc1ccc(F)cc1,nt,i
O=C(Nc1ccccc1)c1ccc(C(=O)Nc2ccccc2)nc1,nt,i
Cc1cccc(Nc2ccc(N3CCN(C(=O)C4CCC(=O)N4)CC3)nn2)n1 (centres undefined),i,+
SMILES,GIRK2 act,AMPAR-TARP mod
O=C(NNC(=O)c1cccn(Cc2ccc(F)cc2)c1=O)c1cccc(Cl)c1,i,i
CCOC(=O)c1scc(-c2ccc(C)cc2)c1S(=O)(=O)N1CCN(c2ccccn2)CC1,i,+
Cc1cc2nc(N(CCN3CCOCC3)C(=O)c3ccco3)sc2cc1C,i,i
CCC(=O)Nc1ccc(SCC(=O)Nc2ccc(OC)c(OC)c2)nn1,i,nt
O=C(NCC1CCN(c2ncccn2)CC1)C1c2ccccc2Oc2ccccc21,i,i
COc1ccc(Cl)cc1S(=O)(=O)NCCOc1ccc(-c2ccccc2)nn1,i,i
O=c1nc(SCc2cccc(Cl)c2)c2c(n1CC1CCCO1)CCCC2 (centres undefined),i,+
COc1ccc(-c2nnc(NC(=O)c3ccc([N+](=O)[O-])s3)o2)cc1OC,i,i
COCC(C)(O)CNC(=O)c1cn(C)nc1OC (centres undefined),i,+
Cc1cc(-c2nnc(NC(=O)c3nc4ccccc4s3)o2)nn1C,i,+
COc1cccc(S(=O)(=O)N2CCC(Cn3ccnc3C)CC2)c1,i,i
CCOC(=O)c1ccc(NC(=O)Cn2cc(OC)c(=O)cc2CSc2nc(C)cs2)cc1,i,i
COc1ccc(-c2nc(SC(CC(=O)NCCc3ccccc3)c3ccc(OC)cc3)n[nH]2)cc1 (centres undefined),nt,+
COc1cccc(OC)c1C(=O)NCC(c1cccs1)N1CCOCC1 (centres undefined),i,i
Cc1ccc2nc(NC(=O)c3ccc(=O)n(Cc4cccc(F)c4)n3)sc2c1,i,i
Cn1c(=O)c2cc(C(=O)NCCN3CCOCC3)sc2n(C)c1=O,i,+
O=C(NCCC(O)c1ccco1)Nc1ccc(C(F)(F)F)cc1 (centres undefined),i,i
CCCCN1C(SCC(=O)NCCC(C)C)=NS(=O)(=O)c2ccccc21,nt,i
